High-throughput results deposited in PubChem by several laboratories.
Compounds with a hit are over-represented: about 3.6% of the library has one in this group of screens.
BJeLR lethal: MLPCN primary cell-based screen for lethality selective to Ras in HRASV12 cells | AID 1554, 2009 | 0.17% of 300,000 active | inhibition, % (concentration not given with the values) | BJeLR (HRASV12) viability, CellTiter-Glo ATP luminescence, 48 h; in the data active = inhibition above about 50%; inconclusive = no clear call, values can overlap the other calls
3CLpro inhibitor: SARS-CoV 3CLpro protease inhibitors, primary screen, biochemical, quenched FRET | Replicase polyprotein 1ab (Severe acute respiratory syndrome coronavirus), P0C6X7 | recombinant SARS-CoV 3CLpro, quenched FRET peptide cleavage | inhibition, % at 6 µM | 0.14% of 290,000 active | AID 1706, 2009; in the data active = inhibition above about 12%
Bead autofluor: counter-screen for toxin protease inhibitors: compound fluorescence; 3.1% of 360,000 active; compound autofluorescence counterscreen, microsphere flow cytometry; hits give high values; fluorescence intensity (test concentration not listed); AID 624483; in the data active = fluorescence intensity above about 16000; inconclusive = no clear call, values can overlap the other calls
BoNT-A LC inh2: BoNT/A light chain protease inhibitors, primary screen, biochemical, flow cytometry, MLPCN library | Botulinum neurotoxin type A light chain protease (Clostridium botulinum A str. ATCC 3502) | inhibition, % at 10 µM | AID 588499, 2011 | 0.17% of 360,000 active | multiplex microsphere protease substrate cleavage; note: plate controls were buffer without enzyme for full effect and enzyme alone for no effect
Anthrax LF inh2: Bacillus anthracis LF protease inhibitors, primary screen, biochemical, multiplex microsphere, MLPCN library; Lethal factor (Bacillus anthracis), P15917; multiplex microsphere protease cleavage assay; inhibition, % at 10 µM; 0.12% of 360,000 active; AID 588501, 2011; note: plate controls were buffer without enzyme for full effect and enzyme alone for no effect
BoNT-F LC inh: BoNT/F light chain protease inhibitors, primary screen, biochemical, flow cytometry, MLPCN library. Botulinum neurotoxin type F light chain protease (Clostridium botulinum). Multiplex microsphere protease cleavage assay. inhibition, % at 10 µM. 0.22% of 360,000 active. AID 588497, 2011; in the data active = inhibition above about 35%, passing the limit was not always enough; inconclusive = no clear call, values can overlap the other calls; note: plate controls were buffer without enzyme for full effect and enzyme alone for no effect
* marks the source's active call; other numbers are inactive results; u = inconclusive; x = no result shown; ! = not active in a repeat. Cut-off read from the data, not from the text of the source, unless noted: active = inhibition above about 30%; inconclusive = no clear call, values can overlap the other calls; inactive = below that.

SMILES	BJeLR lethal	3CLpro inhibitor	Bead autofluor	BoNT-A LC inh2	Anthrax LF inh2	BoNT-F LC inh
NS(=O)(=O)c1ccc(CNC(=O)c2ccc(NS(=O)(=O)c3cccs3)cc2)cc1	x	x	u	1.5	-0.1	0.9
O=C(Nc1nonc1-c1ccc(Cl)cc1)c1ccccc1	-3.6	0.5	4327	-0.2	-11.9	1.3
O=C(CSCC(=O)Nc1ccccc1)N/N=C/c1c(O)ccc2ccccc12	11.4	1.3	23512*	4.6	6.4	-2.3
CCCCS/C(=C(/C#N)C(N)=O)c1cc2c([nH]1)CCCC2	1.8	-5.7	22456*	u	-3.1	-0.5
CCOC(=O)/C(=N\Nc1cccc(C(F)(F)F)c1)N(CCOC)CCOC	-5.3	0.7	22213*	u	-0.5	-7.8
O=S(=O)(c1ccc(F)cc1)N1CCN(S(=O)(=O)c2ccc3c(c2)OCCO3)CC1	x	x	4243	-0.7	-1.7	-4.0
COc1ccc(N2CCN(S(=O)(=O)/C=C/c3ccccc3)CC2)cc1	-6.8	-5.8	9166	-0.3	-0.4	3.5
Cn1c(=O)c2c(ncn2CCN(CCO)Cc2ccccc2)n(C)c1=O	2.8	-0.9	20125*	3.8	-13.8	7.9
Cc1ccc(SC(C)C(=O)Nc2ccncc2)cc1 (configuration not stated)	7.6	-3.2	22693*	1.8	1.4	2.3
CCCOc1ccc(NC(=O)C2CC(=O)N3CCCN=C3S2)cc1 (configuration not stated)	20.5	-6.5	23005*	1.6	-0.3	0.2
c1ccc(Cn2c(CNc3nc4ccccc4n3CCN3CCOCC3)nc3ccccc32)cc1	7.5	5.4	23712*	u	0.5	-1.7
CCOC(=O)c1ccc(NC(=O)c2cccc(S(=O)(=O)N3CCN(C(C)=O)CC3)c2)cc1	11.0	-4.6	3619	0.7	-5.8	23.5
O=C1Nc2ccccc2OC1CC(=O)N1CCN(c2cccc(C(F)(F)F)c2)CC1 (configuration not stated)	3.6	5.2	21735*	1.9	2.2	0.9
COc1cccc(CN2C(=O)CCC2(C)C(=O)NC2CCCCC2)c1 (configuration not stated)	-7.9	3.0	4481	0.3	-6.7	-6.9
CCc1nc2ccccc2c(C(=O)OCC(=O)N2CC(C)OC(C)C2)c1C (configuration not stated)	6.0	x	x	x	x	x
C=CCNC(=S)N/N=C/c1ccc(OCc2ccccc2Cl)cc1	22.2	2.9	19727*	0.1	1.8	-3.6
CCC1CCCCN1C(=O)c1cc(-c2ccc(Cl)c(Cl)c2)on1 (configuration not stated)	9.0	-4.6	25388*	u	-4.1	-7.0
O=C(CC(C(=O)N1CCc2ccccc21)n1ccnc1)NCC1CCCO1 (configuration not stated)	-3.1	4.8	22602*	3.7	-0.5	2.4
NS(=O)(=O)c1ccc(CCNC(=O)c2ccc3c(c2)OCCO3)cc1	4.4	-5.5	5248	-1.4	-6.5	-6.3
Cc1cc(=O)oc2cc(NC(=O)c3cc(F)ccc3F)ccc12	x	x	4161	-0.6	1.6	6.2
Cc1ccc(C(=O)O)cc1NC(=O)CSc1nnc(-c2ccccc2F)n1C1CCCCC1	x	x	4990	3.0	0.3	-3.6
COc1ccc(-c2nnn(CC(=O)N(C3CCCCC3)C(C)C(=O)NC3CCCC3)n2)cc1OC (configuration not stated)	-0.7	-1.5	23408*	-0.2	-3.3	-0.7
O=C(NC1CCCCC1)c1cccc(N2C(=O)CCC2=O)c1	x	x	5870	1.1	-4.4	5.0
CCOC(=O)c1c(N2C(=O)C3C4C=CC(C4)C3C2=O)sc2c1CCC(C)C2 (configuration not stated)	-16.2	-0.6	2487	-0.5	-1.8	-17.8
CN(C)CCNC(=O)c1cc2cc(Br)ccc2oc1=O	4.5	-4.1	10526	-0.6	0.5	-12.7
SMILES	BJeLR lethal	3CLpro inhibitor	Bead autofluor	BoNT-A LC inh2	Anthrax LF inh2	BoNT-F LC inh
O=c1oc2c(-c3ccc([N+](=O)[O-])cc3)cc(O)cc2s1	-9.1	-2.0	4736	0.3	-15.2	-1.8
O=C(NCCC1=CCCCC1)c1ccc(F)cc1	-2.3	-1.2	9561	-1.3	2.2	-9.0
CCOc1ccccc1NC(=O)C1C2C=CC(C2)C1C(=O)O (configuration not stated)	0.3	-1.8	25672*	-4.5	-2.4	-6.9
COc1ccc(/C(O)=C/C(=O)C(=O)Nc2c(C)n(C)n(-c3ccccc3)c2=O)cc1	-1.5	-1.4	21666*	2.0	-10.0	1.7
CCc1cccc(CC)c1NC(=O)CSc1nnc(CCC(=O)O)c(=O)[nH]1	1.0	2.1	2059	-0.7	-1.6	-2.9
CC(=O)Nc1ccc(NS(=O)(=O)c2cc(Cl)ccc2Cl)cc1	14.8	-2.1	4313	-0.2	-6.4	-3.5
COc1ccc(Cl)cc1N(CC(=O)Nc1cccc(SC)c1)S(C)(=O)=O	-4.6	4.8	21540*	4.1	-5.5	3.5
CS(=O)(=O)N1CCN(c2ccc(NC(=O)c3ccc(-c4ccc(Cl)cc4)o3)cc2)CC1	7.0	-3.1	17675*	-6.4	-1.8	-10.3
N#CCCN(CCC#N)C(=O)c1ccc2c(c1)OCO2	-10.8	-6.5	20717*	2.7	-3.5	4.1
Cc1noc(C)c1C(=O)Nc1sc2c(c1C(N)=O)CCC2	-4.9	1.4	10966	0.3	-4.8	8.2
CCc1c(C(=O)Nc2ccncc2)csc1C	-1.5	-6.5	23043*	-0.7	-7.3	-1.9
CCN1CCN(c2nc3ccccn3c(=O)c2/C=C(\C#N)S(=O)(=O)c2ccccc2)CC1	-3.2	0.9	4035	u	32.7*	u
COc1ccc(/C=C2/SC(=O)N(NS(=O)(=O)c3ccccc3)C2=S)cc1OC	-0.7	4.5	21520*	6.1	-9.2	3.7
COc1cccc(N2C(=O)C(c3ccccc3)=C(c3nc4ccccc4s3)C2NC(C)=O)c1 (configuration not stated)	-7.1	1.0	21453*	u	-0.2	3.4
CC(C)Oc1ccc(C(=O)NC2(C(F)(F)F)N=C3SCCN3C2=O)cc1 (configuration not stated)	-3.0	-2.1	20653*	u	0.2	-3.1
CC1Oc2ccccc2N(CC(=O)N2CCc3ccccc32)C1=O (configuration not stated)	0.2	3.4	23145*	0.9	-3.9	0.1
CCCCNC(=S)NNC(=O)c1sccc1C	1.2	0.0	16469*	-0.1	-1.6	-1.0
CSCCC(=O)Nc1ccc(C(C)=O)cc1	-15.5	2.3	8819	1.1	-0.2	6.0
COc1ccc(OC)c(C(=O)C2COC(=O)C2)c1 (configuration not stated)	-0.6	3.4	3004	-0.3	-5.1	-1.8
